# Experimental data reported in PubChem BioAssay (NCATS).
# Results filed as inconclusive are left out. A call without a number means that no potency is given here. Some structures have more than one record in an assay (separate samples or runs), and their calls can disagree. Calls of active or inactive are those of the source. Unless noted, calls come from the whole dose curve.
# Key:
# [1] = Primary qHTS for Huh7 cytotoxicity: counterscreen for inhibitors of MERS-S pseudotyped particle cell entry (AID 1479147); settings: outcome: dose series up to 57.1 µM unless noted
# [2] = Primary qHTS for inhibitors of MERS-S pseudo-typed particle cell entry (AID 1479149); settings: outcome: dose series up to 57.1 µM unless noted; note: nearly all actives have a fitted effect of over 60% in size; note: potency is the fitted concentration of half-maximal effect
# [3] = Primary qHTS for Vero E6 cytotoxicity: counterscreen for inhibitors of SARS-S pseudo-typed particle cell entry (AID 1479150); settings: outcome: dose series up to 57.1 µM unless noted
# [4] = Cytotoxicity counterscreen for inhibitors of SARS-CoV-2 cell entry (AID 1645845); settings: outcome: dose series up to 57.1 µM unless noted; note: nearly all actives have a fitted effect of over 50% in size
# Procedure, shortened: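 ATP-content luminescence (ATPLite 1step, 15 min RT) read after 48 h compound exposure of Expi293F cells stably expressing human ACE2; normalized to cells-only wells and media-only wells.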
# [5] = Primary qHTS to identify inhibitors of SARS-CoV-2 cell entry (AID 1645846); settings: SARS-CoV-2 pseudovirus cell entry assay, luminescence; note: nearly all actives have a fitted effect of over 45% in size; note: potency is the fitted concentration of half-maximal effect
# Procedure, shortened: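 Entry measured by luciferase signal 48 h after adding SARS-CoV-2-S pseudotyped MLV particles to HEK293-ACE2 cells preincubated 1 h with compounds. Normalisation: bald particles and spike particles.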
# [6] = target: Glutathione peroxidase 1 (Homo sapiens) (UniProt P07203); assay: Primary qHTS Assay for Inhibitors of Recombinant Selenoprotein Glutathione Peroxidase 1 (GPX1) (AID 1845191; active = well fitted curve in the direction sought with a large enough effect; an effect the other way counts as inactive or inconclusive; note: nearly all actives have a fitted effect of over 65% in size)
# Sequence of Glutathione peroxidase 1 (Homo sapiens) (P07203 whole entry, looked up): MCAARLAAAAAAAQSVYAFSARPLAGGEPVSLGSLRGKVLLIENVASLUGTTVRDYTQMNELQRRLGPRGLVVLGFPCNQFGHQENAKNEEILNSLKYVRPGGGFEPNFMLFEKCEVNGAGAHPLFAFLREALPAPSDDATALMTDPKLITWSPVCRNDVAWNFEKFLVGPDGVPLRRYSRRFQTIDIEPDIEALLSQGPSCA
# Procedure, shortened: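 NADPH consumption tracked by fluorescence at 340/450 nm between t=0 and t=15 min, room temperature. Final mix: 10 nM GPX1, 100 nM glutathione reductase, 1 mM GSH, 0.5 mM NADPH, 0.5 mM cumene hydroperoxide, 0.01% BSA; 30 min compound–enzyme preincubation.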
# [7] = target: Phospholipid hydroperoxide glutathione peroxidase GPX4 (Homo sapiens) (UniProt P36969); assay: Primary qHTS Assay for Inhibitors of Recombinant Selenoprotein Glutathione Peroxidase 4 (GPX4) (AID 1845192; active = well fitted curve in the direction sought with a large enough effect; an effect the other way counts as inactive or inconclusive; note: nearly all actives have a fitted effect of over 65% in size)
# Sequence of Phospholipid hydroperoxide glutathione peroxidase GPX4 (Homo sapiens) (P36969 whole entry, looked up): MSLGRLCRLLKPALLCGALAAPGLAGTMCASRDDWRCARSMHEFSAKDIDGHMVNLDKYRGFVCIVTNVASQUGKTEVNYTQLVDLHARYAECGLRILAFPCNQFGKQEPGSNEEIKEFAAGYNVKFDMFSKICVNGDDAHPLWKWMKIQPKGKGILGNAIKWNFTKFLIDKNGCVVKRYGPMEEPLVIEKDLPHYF
# Procedure, shortened: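 NADPH consumption followed by fluorescence at 340/450 nm, t=0 and after 15 min at room temperature. Reaction started with cumene hydroperoxide (0.5 mM final) after 30 min compound–GPX4 preincubation; final 200 nM GPX4, 100 nM GR, 1 mM GSH, 0.5 mM NADPH.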
# [8] = KB-8-5-11 P-gp reporter qHTS against the NCATS DSHEA and TCM libraries (AID 1919977; active = well fitted curve in the direction sought with a large enough effect; an effect the other way counts as inactive or inconclusive)
# Procedure, shortened: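 CellTiter-Glo luminescence measured viability after ~72 h exposure (37C, 5% CO2) of KB-8-5-11 cervical adenocarcinoma cells overexpressing P-gp. Colchicine was omitted during assay. Substances were tested as titrations.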
# [9] = VSVG counterscreen qHTS to identify inhibitors of SARS-CoV-2 cell entry (AID 1645847); note: potency is the fitted concentration of half-maximal effect; nearly all actives have a fitted effect of over 65% in size
# Procedure, shortened: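 Luminescence read after 48 h infection at 37 C with VSV-G-pseudotyped MLV particles, following 1 h compound exposure of Expi293F cells stably expressing human ACE2; scaled between bald particle and VSV-G particle wells.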
# [10] = activity change, negative = inhibition: at 57.1 µM (top of the series) unless noted, outcome: at 57.1 µM (top of the series) unless noted
compound,measurement,setting,value
O=C(O)c1cc(=O)c2c3nc4ccccc4oc-3cc(=O)c2[nH]1,Potency,[1],inactive
same,Potency,[2],inactive
same,Potency,[3],inactive
same,Potency,[4],inactive
same,"activity change, negative = inhibition",[5]; [10],-16.2%
CC(C)OC(=O)[C@H](C)N[P@@](=O)(OC[C@H]1O[C@@H](n2ccc(=O)[nH]c2=O)[C@](C)(F)[C@@H]1O)Oc1ccccc1,Potency,[1],inactive
same,Potency,[2],inactive
same,Potency,[3],inactive
same,Potency,[4],inactive
same,"activity change, negative = inhibition",[5]; [10],-25.3%
OCCCNc1ccccc1,Potency,[1],inactive
same,Potency,[2],inactive
same,Potency,[3],inactive
same,Potency,[4],inactive
same,"activity change, negative = inhibition",[5]; [10],-22.3%
Cc1ccc([C@@H]2O[C@H](CO)[C@@H](O)[C@H](O)[C@H]2O)cc1Cc1ccc(-c2ccc(F)cc2)s1,Potency,[1],inactive
same,Potency,[2],inactive
same,Potency,[3],inactive
same,Potency,[4],inactive
same,Potency,[5]; [10],17800 nM (active)
CC(C)(C)CC(C)(C)c1cc(Cc2cc(C(C)(C)CC(C)(C)C)cc(-n3nc4ccccc4n3)c2O)c(O)c(-n2nc3ccccc3n2)c1,"activity change, negative = cytotoxicity",[1],1.83% [at 5.34 µM] (inactive)
same,outcome,[2],inactive [at 5.34 µM]
same,"activity change, negative = cytotoxicity",[3],-1.1% [at 5.34 µM] (inactive)
same,outcome,[4],inactive [at 5.25 µM]
same,"activity change, negative = inhibition",[5]; [10],-28.1% [at 5.25 µM]
CC(C)N[C@@H]1CCn2c(=O)[nH]c3cccc(c32)[C@H]1O,Potency,[1],inactive
same,Potency,[2],inactive
same,Potency,[3],inactive
same,Potency,[4],inactive
same,Potency,[5]; [10],inactive
same,Potency,[6],inactive
same,Potency,[7],inactive
O=C(O)C(O)C(O)C(=O)O (centres undefined),Potency,[1],inactive
same,Potency,[2],inactive
same,Potency,[3],inactive
same,Potency,[4],inactive
same,"activity change, negative = inhibition",[5]; [10],-16.3%
CNc1ncc(-c2ccc3c(=O)c(C(=O)O)cn(C4CC4)c3c2C)cc1C,Potency,[1],inactive
same,Potency,[2],inactive
same,Potency,[3],inactive
same,Potency,[4],inactive
same,"activity change, negative = inhibition",[5]; [10],-15.2% [at 19 µM]
CC(C)N=c1cc2n(-c3ccc(Cl)cc3)c3ccccc3nc-2cc1Nc1ccc(Cl)cc1,Potency,[1],inactive
same,Potency,[2],inactive
same,Potency,[3],inactive
same,Potency,[4],inactive
same,"activity change, negative = inhibition",[5]; [10],-33.7%
CCCCCCCCCC(=O)OC1CC[C@H]2[C@@H]3CCC4=CC(=O)CC[C@@H]4[C@H]3CC[C@]12C (some centres undefined),Potency,[1],inactive
same,Potency,[2],inactive
same,Potency,[3],inactive
same,Potency,[4],inactive
same,"activity change, negative = inhibition",[5]; [10],0.678%
same,Potency,[6],inactive
Cc1ccc(Sc2ccccc2N2CCNCC2)c(C)c1,Potency,[1],inactive
same,Potency,[2],inactive
same,Potency,[3],inactive
same,Potency,[4],inactive
same,Potency,[5]; [10],22400 nM (active)
same,"activity change, negative = inhibition",[5]; [10],-7.77%
CC[C@H](C)C1NC(=O)[C@H](Cc2ccc(O)cc2)NC(=O)[C@@H](N)CSSC[C@@H](C(=O)N2CCC[C@H]2C(=O)N[C@@H](CC(C)C)C(=O)NCC(N)=O)NC(=O)[C@H](CC(N)=O)NC(=O)[C@H](CCC(N)=O)NC1=O (some centres undefined),Potency,[1],inactive
same,Potency,[2],inactive
same,Potency,[3],inactive
same,Potency,[4],inactive
same,"activity change, negative = inhibition",[5]; [10],-27.2%
CC#CCC(C)[C@H](O)/C=C/[C@@H]1[C@H]2c3cccc(CCCC(=O)O)c3O[C@H]2C[C@H]1O (some centres undefined),Potency,[1],inactive
same,Potency,[2],inactive
same,Potency,[3],inactive
same,Potency,[4],inactive
same,"activity change, negative = inhibition",[5]; [10],-5.27%
NC(=O)c1ccc[n+]([C@@H]2O[C@H](COP(=O)([O-])OP(=O)(O)OC[C@H]3O[C@@H](n4cnc5c(N)ncnc54)[C@H](O)[C@@H]3O)[C@@H](O)[C@H]2O)c1,Potency,[1],inactive
same,Potency,[2],inactive
same,Potency,[3],inactive
same,Potency,[4],inactive
same,"activity change, negative = inhibition",[5]; [10],-19.8%
OCC=Cc1ccccc1,Potency,[1],inactive
same,Potency,[2],inactive
same,Potency,[3],inactive
same,Potency,[4],inactive
same,"activity change, negative = inhibition",[5]; [10],-22.7%
same,Potency,[8],inactive
CCC(=O)OC1(C(=O)CCl)C(C)CC2C3CC(F)C4=CC(=O)C=CC4(C)C3(F)C(O)CC21C (centres undefined),Potency,[1],inactive
same,Potency,[2],inactive
same,Potency,[3],inactive
same,"activity change, negative = inhibition",[5]; [10],-5.75%
C[C@H]1[C@H](OC(=O)CCC(=O)O)O[C@@H]2O[C@@]3(C)CC[C@H]4[C@H](C)CC[C@@H]1[C@@]24OO3,Potency,[1],inactive
same,Potency,[2],2820 nM (active)
same,Potency,[3],inactive
same,Potency,[5]; [10],2240 nM (active)
same,Potency,[9],1210 nM (active)
CN(C)C1C(=O)C(C(N)=O)=C(O)C2(O)C(=O)C3=C(O)c4c(O)ccc(Cl)c4C(C)(O)C3CC12 (centres undefined),Potency,[1],inactive
same,Potency,[2],inactive
same,Potency,[3],inactive
same,Potency,[4],inactive
same,Potency,[6],inactive
C[C@H]1CNCCCN1S(=O)(=O)c1cccc2cncc(F)c12,Potency,[1],inactive
same,Potency,[2],inactive
same,Potency,[3],inactive
same,"activity change, negative = inhibition",[5]; at 27.1 µM (top of the series),-27.6%
same,"activity change, negative = inhibition",[5]; at 57.1 µM (top of the series),-12.6%
C=C[C@H]1CN2CC[C@H]1C[C@@H]2[C@@H](OC(=O)OCC)c1ccnc2ccc(OC)cc12,Potency,[1],inactive
same,Potency,[2],inactive
same,Potency,[3],inactive
same,Potency,[4],inactive
same,Potency,[6],inactive
same,Potency,[7],inactive
O=S(=O)(O)c1ccc2c(N=Nc3ccc(S(=O)(=O)O)c4ccccc34)c(O)c(S(=O)(=O)O)cc2c1,Potency,[1],inactive
same,Potency,[2],inactive
same,Potency,[4],inactive
same,"activity change, negative = inhibition",[5]; [10],-21.2%
